Several values for one entry are separate records, joined by “and”; a condition that tells them apart may be missing. Equal entries are not always repeated. Among all 190,000 compounds or so, about 6,900 (3.6%) were called active. Shown is part of a subset that was picked to be rich in actives. A number with no mark means an inactive call. Cut-off read from the data, not from the text of the source: active = inhibition above about 50%; inactive = the rest.

For the test, the target named is Huntingtin (Homo sapiens) (UniProt P42858). Description: mutant huntingtin-calmodulin interaction inhibitors – biochemical, AlphaScreen, primary screen (AID 1671202).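 Note: 0% = both proteins with DMSO and 100% = one protein alone.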 To be noted: AlphaScreen His-mHTT/GST-CaM binding, luminescence; at 15 µM, active compounds read high. On the technique in general: Alpha assays give light when donor and acceptor beads are brought close together.
Chain of Huntingtin (Homo sapiens) (P42858 whole entry, looked up, stated change not applied): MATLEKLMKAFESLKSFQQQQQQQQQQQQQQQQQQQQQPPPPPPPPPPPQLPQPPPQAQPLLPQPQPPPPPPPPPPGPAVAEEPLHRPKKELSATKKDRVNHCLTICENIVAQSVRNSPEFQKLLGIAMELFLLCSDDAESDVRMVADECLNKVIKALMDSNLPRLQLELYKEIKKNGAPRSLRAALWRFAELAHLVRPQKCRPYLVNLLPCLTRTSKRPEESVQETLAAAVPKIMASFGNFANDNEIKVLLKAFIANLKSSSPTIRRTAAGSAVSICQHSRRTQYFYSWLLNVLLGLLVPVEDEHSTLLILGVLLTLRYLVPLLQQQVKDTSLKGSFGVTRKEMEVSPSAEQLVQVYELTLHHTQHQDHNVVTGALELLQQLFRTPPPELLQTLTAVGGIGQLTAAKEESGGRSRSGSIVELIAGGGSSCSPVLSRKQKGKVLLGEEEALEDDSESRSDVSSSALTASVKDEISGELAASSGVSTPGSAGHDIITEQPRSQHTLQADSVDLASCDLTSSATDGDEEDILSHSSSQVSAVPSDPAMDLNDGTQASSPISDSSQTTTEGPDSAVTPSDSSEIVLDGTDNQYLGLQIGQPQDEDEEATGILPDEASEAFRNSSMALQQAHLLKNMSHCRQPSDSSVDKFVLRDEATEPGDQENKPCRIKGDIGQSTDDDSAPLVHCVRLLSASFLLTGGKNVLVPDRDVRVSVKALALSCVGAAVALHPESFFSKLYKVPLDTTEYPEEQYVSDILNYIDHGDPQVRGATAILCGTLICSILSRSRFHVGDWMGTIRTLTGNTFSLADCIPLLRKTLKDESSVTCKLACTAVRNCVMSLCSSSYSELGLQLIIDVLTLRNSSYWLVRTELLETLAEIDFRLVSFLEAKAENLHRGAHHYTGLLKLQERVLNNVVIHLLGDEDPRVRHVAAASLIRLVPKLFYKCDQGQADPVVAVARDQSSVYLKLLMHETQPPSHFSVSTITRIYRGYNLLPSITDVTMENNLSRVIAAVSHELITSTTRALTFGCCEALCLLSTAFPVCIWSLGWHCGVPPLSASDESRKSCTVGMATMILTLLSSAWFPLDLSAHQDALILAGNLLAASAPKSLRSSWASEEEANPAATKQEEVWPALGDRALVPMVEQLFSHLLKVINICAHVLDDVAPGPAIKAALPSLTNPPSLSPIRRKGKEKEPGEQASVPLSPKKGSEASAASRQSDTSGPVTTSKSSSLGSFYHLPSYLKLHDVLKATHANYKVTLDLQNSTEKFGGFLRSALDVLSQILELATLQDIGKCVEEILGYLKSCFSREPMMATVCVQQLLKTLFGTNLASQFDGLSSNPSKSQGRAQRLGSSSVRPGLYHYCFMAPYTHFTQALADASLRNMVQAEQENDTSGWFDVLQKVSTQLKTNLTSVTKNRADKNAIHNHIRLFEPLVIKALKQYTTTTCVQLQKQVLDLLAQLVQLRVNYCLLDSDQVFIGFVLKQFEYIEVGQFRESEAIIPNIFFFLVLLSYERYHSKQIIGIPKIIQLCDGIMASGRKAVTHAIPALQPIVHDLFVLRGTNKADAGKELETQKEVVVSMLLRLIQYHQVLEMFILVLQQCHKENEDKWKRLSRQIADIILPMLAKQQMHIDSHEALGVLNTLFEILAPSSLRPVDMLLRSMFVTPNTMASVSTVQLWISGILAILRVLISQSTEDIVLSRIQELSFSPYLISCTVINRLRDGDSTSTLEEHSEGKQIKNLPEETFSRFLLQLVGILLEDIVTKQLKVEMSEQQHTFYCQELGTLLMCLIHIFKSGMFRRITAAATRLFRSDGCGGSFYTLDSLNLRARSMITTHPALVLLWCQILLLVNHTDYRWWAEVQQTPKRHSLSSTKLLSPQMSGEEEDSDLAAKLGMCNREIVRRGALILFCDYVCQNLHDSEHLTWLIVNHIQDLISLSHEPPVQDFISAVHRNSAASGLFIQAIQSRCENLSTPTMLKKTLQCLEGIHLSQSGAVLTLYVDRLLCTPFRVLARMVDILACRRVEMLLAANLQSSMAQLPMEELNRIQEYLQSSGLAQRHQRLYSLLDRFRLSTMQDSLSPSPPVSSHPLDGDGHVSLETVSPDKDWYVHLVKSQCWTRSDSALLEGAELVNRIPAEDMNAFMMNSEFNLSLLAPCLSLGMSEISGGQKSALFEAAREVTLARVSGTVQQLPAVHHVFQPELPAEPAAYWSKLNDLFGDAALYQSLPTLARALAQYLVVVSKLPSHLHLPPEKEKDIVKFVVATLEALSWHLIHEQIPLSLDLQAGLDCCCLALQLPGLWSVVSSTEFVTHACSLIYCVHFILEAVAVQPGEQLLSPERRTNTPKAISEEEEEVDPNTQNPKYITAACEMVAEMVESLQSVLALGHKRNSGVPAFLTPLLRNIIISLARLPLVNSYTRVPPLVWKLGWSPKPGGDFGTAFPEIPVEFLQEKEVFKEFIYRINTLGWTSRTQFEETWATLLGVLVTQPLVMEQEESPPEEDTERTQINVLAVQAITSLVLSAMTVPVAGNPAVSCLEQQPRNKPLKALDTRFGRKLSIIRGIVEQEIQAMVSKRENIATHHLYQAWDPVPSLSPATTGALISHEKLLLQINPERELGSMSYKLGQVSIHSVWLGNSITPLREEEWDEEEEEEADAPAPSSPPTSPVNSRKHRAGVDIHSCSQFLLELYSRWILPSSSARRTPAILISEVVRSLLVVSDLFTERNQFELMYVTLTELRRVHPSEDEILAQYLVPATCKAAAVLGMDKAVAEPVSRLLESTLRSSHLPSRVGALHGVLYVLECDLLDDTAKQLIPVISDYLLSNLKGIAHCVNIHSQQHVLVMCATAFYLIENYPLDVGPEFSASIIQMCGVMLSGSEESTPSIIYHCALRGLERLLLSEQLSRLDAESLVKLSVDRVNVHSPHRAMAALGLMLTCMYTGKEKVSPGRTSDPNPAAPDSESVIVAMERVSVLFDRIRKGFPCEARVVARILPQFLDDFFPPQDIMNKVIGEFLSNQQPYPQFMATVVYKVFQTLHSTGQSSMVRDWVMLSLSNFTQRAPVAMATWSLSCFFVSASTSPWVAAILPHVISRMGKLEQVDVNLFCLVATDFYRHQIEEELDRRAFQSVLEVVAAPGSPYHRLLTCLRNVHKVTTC
As usually defined, the inhibition is the relative decrease from the control value, in per cent. Take `COc1ccc(CC(=O)Nc2nnc(C3CC(=O)N(c4ccc(Cl)cc4)C3)o2)cc1` (centres undefined): the inhibition is 22.1%. The same measure for `O=C(Cc1ccc(F)cc1)N1CCc2[nH]cnc2C1c1ccccn1` (centres undefined): 81.1% (active); for `CCOc1cc(CNC(=O)C2CCN(c3nnc4ccccn34)CC2)ccc1OC`: 2.75%; for `Clc1ccc(C2=CC(c3ccccc3)n3ncnc3N2)cc1` (centres undefined): 1% and -2.22%. The same measure for `COc1ccc(CC(=O)NC(c2ccccc2)c2ccccc2)cc1OC`: 53.3% (active); for `N#CCSc1nc2c(c(=O)n1Cc1ccccc1)C1(CCCC1)Cc1ccccc1-2`: -2.7%.

On to `O=C(CSc1ncn[nH]1)c1ccc(O)c(O)c1`, for which the inhibition was -5.2% and -1%. The same measure for `O=C(c1ccc(F)c(F)c1)N1CCN(c2nnc3ccccn23)CC1`: -6.3%. The same measure for `O=[N+]([O-])c1ccc(Oc2ccc(Cl)c3cccnc23)c(Cl)c1`: -1%; for `COCC(C)(O)CNC(=O)C(=O)NCc1ccc(C)cc1` (centres undefined): -17.7%. The same measure for `COc1ccc(C=C2Oc3cc(OC(C)=O)ccc3C2=O)c(OC)c1OC`: 16.2%; for `COc1cc(/C=C2/C(=O)N(c3ccc(Cl)c(Cl)c3)N=C2C)ccc1O`: 79% (active); for `CC(C)C[C@@H]1COc2cc(N3CCC[C@@H]3CO)ccc2S(=O)(=O)N1`: -7.7%.

As to `O=[N+]([O-])c1ccccc1/C=C/CN1CCC(O)CC1`, the inhibition was -1.3%. In the case of `Cc1cc(Cl)ccc1NC(=O)C(C)N(c1ccccc1)S(C)(=O)=O` (centres undefined), the inhibition is -1.9%.

`Cc1ccc(C(O)=C2C(=O)C(=O)N(c3ncccn3)C2c2cccc(Br)c2)cc1` (centres undefined): the inhibition is 51.6% (active). The same measure for `CCN(CC)S(=O)(=O)N1CCC(C(=O)NCc2cccnc2)CC1`: -11%; for `Cc1ccccc1-n1nc2c(c1NC(=O)C1CC1)CSC2`: 60% (active). The same measure for `O=S(=O)(c1ccc(Cl)cc1)N1CCSC1c1ccccc1Cl` (centres undefined): -18%.

In the case of `CCOc1ccccc1C(=O)NCc1nnc2n1CCCC2`, the inhibition is 0.6%. The same measure for `Cc1ccc(S(=O)(=O)Nc2cc(S(=O)(=O)O)c(N)c3c2C(=N)c2ccccc2C3=O)cc1`: 94% (active); for `COc1ccc(OC)c(Nc2nc(CC(=O)Nc3nc4ccccc4s3)cs2)c1`: 54.7% (active); for `C=CCOC(=O)C1=C(C)NC2=C(C(=O)CC(C)(C)C2)C1c1ccc(OCC)c(OC)c1` (centres undefined): -6.9%.

With `CCOc1ccc(C2C3=C(CC(C)(C)CC3=O)Nc3ncnn32)cc1` (centres undefined), the inhibition was -2.23%.

As for `Cc1nc(-c2ccc(N3CCN(C(=O)C4CCCO4)CC3)nc2)no1` (centres undefined), the inhibition was -5.6%. The same measure for `COc1ccc([N+](=O)[O-])cc1-n1c(C)ccc1C`: 51.9% (active). As to `CCOC(=O)CC1(NC(=O)N2CCn3cccc3C2Cc2ccccc2)CCCCC1` (centres undefined), the inhibition was 46.3%. The same measure for `O=C(c1ccccc1)c1cc(S(=O)(=O)C(F)(F)F)ccc1[N+](=O)[O-]`: 34%. On to `CCN(CC)CCCNc1c(CCC#N)c(C)c(C#N)c2nc3ccccc3n12`, for which the inhibition was 4%.

For the compound `CCOc1ccc2nc(NC(=O)c3ccc(OC)cc3)sc2c1`, the inhibition is -5%. The same measure for `O=C1C2C(C(=O)N1c1cc([N+](=O)[O-])ccc1Cl)C1C=CC2C12CC2` (centres undefined): 4%. `O=C1/C(=C/c2ccc([N+](=O)[O-])cc2)C=C(c2ccccc2)N1c1cccc([N+](=O)[O-])c1`: the inhibition is 28%. The same measure for `C[C@H]1COc2cc(N3CCSCC3)ccc2S(=O)(=O)N1`: -12%; for `COCCOCC1CCN(C(=O)c2cccc(N(C)C)c2)CC1`: -11.5%. The same measure for `CC1=C(C#N)c2nc(N)c(C#N)c(C)c2/C1=C/c1ccccc1[N+](=O)[O-]`: 16%; for `COc1ccc(C2CC(C(F)(F)F)n3ncc(C(=O)NC45CC6CC(CC(C6)C4)C5)c3N2)cc1` (centres undefined): 6%. On to `CCOc1ccc(C2CC(c3ccccc3Cl)n3nc(N)nc3N2)cc1` (centres undefined), for which the inhibition was 36.1%. Turning to `COc1ccc(S(=O)(=O)N2CCC(C(=O)N3CCOCC3)CC2)cc1OC`, the inhibition is -0.7%.

Regarding `COc1ccc(C2CC(O)(c3ccccc3)Oc3cc(C)cc(C)c32)cc1` (centres undefined), the inhibition was 77.7% (active). Take `O=S(=O)(NCCN1CCOCC1)c1ccc(I)cc1`: the inhibition was -0.7%. The same measure for `O=C(Nc1nc2ccccc2s1)c1ccc2c(c1)OCO2`: 17.1%; for `Cc1cc2c(cc1C)NC(c1ccc(Cl)s1)C1=C(CC(C)(C)CC1=O)N2` (centres undefined): 51% (active).

Turning to `O=C(CCC(=O)N1CC2CCCN2c2ccccc21)NCCCN1CCCCC1` (centres undefined), the inhibition is 7.41%.

In the case of `CCNc1cc(NCCNC(=O)c2cccc(F)c2)nc(C)n1`, the inhibition is -7.5%. Regarding `COc1ccc(N2C(=O)C3CCCN3C2c2ccc(Cl)c(Cl)c2)cc1` (centres undefined), the inhibition was 68% (active). The same measure for `CCCCN=C(C(=O)Nc1ccc(Cl)c(C(F)(F)F)c1)c1ccccc1NC(C)=O`: 0%. The same measure for `CC1CN(C(=O)COc2cccc3c2OC(C)(C)C3)CC(C)O1` (centres undefined): 1.8%; for `O=C(c1cccc(Cl)c1)N1CCN(Cc2ccccc2)CC1`: 4.6%. The same measure for `Cc1cc(OCC(=O)N2N=C(C(F)(F)F)CC2(O)C(C)(C)C)ccc1Cl` (centres undefined): 100% (active); for `CCOC(=O)c1c(NC(=O)c2ccc([N+](=O)[O-])s2)sc2c1CCCC2`: -0.8%. `Cc1ccc(CNC(=O)CCC(=O)N2CCCn3nc(C)cc32)cc1`: the inhibition was 1.63%. The same measure for `CCOC(=O)N1CCN(Cc2nc(-c3ccc(N4CCCCCC4)nc3)no2)CC1`: 78.7% (active); for `CN(C)c1ccc(-c2ccc3nc(C(=O)N4CCCC4)cn3c2)cc1`: 97.2% (active). The same measure for `Cc1ccc2nc3sc(C(=O)N4CCN(C(=O)c5ccco5)CC4)cc3c(=O)n2c1`: 12.9%; for `CCOc1ccc(C(=O)Nc2cc([N+](=O)[O-])ccc2C)cc1`: -0.3%; for `CCOc1ccccc1C(=O)NCc1ccc2c(c1)cc(C)n2C`: 38.2%.

As for `Cc1[nH]nc(-c2ccc(S(=O)(=O)N3CCC(N4CCCCC4)CC3)s2)c1C`, the inhibition is 7.48%. `COc1cc(/C=C2/C(=O)N(c3ccc(C(=O)O)cc3)N=C2C)ccc1O`: the inhibition was 13%. With `Cc1cc(S(=O)(=O)NCc2cccnc2)c(Cl)cc1Cl`, the inhibition was -3.6%. The same measure for `CCOc1ccc(/C=C(\C#N)c2nc3ccc(C)cc3[nH]2)cc1OC`: 5.8%; for `COc1cccc(CNC(=O)N2CCCC3(C2)Nc2cccnc2NC3=NC2CCCC2)c1` (centres undefined): 1.31%. The same measure for `CCCCOc1ccc(/C=C(\C#N)c2nc3ccccc3[nH]2)cc1`: -1%; for `COc1ccc(C2CC(=O)C3=C(C2)Nc2ncnn2C3c2cccc(OC)c2OC)cc1` (centres undefined): 10.8%.

In the case of `COc1cccc(-c2noc(C3CCCN3C(=O)Nc3ccc4c(c3)OCCO4)n2)c1` (centres undefined), the inhibition was 13.9%.

For the origin of these results see PubChem BioAssay AID1671202 (University of Kansas High Throughput Screening Laboratory, 2021).
